Screening results: PubChem BioAssay, National Center for Advancing Translational Sciences (NCATS)
D1 antag = antagonists of human D1 dopamine receptor | P21728 | HEK293 TREx D1 cells, calcium flux, dopamine EC80; active compounds read low | 3.2% of 360,000 active | activity change, negative = inhibition, % at 10 µM; in the data active = activity change below about -30%; note: % is set by controls: 0 for no effect and ±100 for the full control effect
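Tetracycline-induced HEK293 T-REx cells with force-coupled D1 receptor were loaded with a no-wash calcium dye. Compound was added after a 10 s baseline and read kinetically for 180 s; EC80 dopamine was then added and calcium flux followed another 180 s.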
D3 antag = antagonists of human D3 dopamine receptor. P35462. D3R cells, DiscoveRx beta-arrestin luminescence, antagonist mode; active compounds read low. max response, negative = inhibition, %. 2.5% of 360,000 active. AID 652054; in the data active = max response below about -50%; note: % is set by controls: 0 for no effect and ±100 for the full control effect
Target sequence (P35462 whole entry, looked up): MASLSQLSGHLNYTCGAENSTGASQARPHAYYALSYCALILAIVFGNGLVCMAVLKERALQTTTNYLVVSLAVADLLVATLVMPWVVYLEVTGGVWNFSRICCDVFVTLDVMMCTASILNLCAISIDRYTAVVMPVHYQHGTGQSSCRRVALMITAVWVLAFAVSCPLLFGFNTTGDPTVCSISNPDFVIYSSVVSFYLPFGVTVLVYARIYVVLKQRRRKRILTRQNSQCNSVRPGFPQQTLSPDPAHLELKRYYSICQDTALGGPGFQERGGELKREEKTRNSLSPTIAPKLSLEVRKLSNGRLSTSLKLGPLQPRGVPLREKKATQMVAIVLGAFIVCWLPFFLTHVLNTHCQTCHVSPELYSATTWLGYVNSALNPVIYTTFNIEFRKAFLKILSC
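Cells expressing the human receptor were seeded at 1500 cells/well, incubated overnight at 37 degrees C in 5% CO2, then exposed to library compounds with dopamine controls for 90 minutes at 37 degrees C before luminescent detection.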
D1 potentiator = human D1 dopamine receptor positive modulation. potentiation, % at 10 µM. HEK293 TREx D1 cells, calcium flux, dopamine EC20 potentiation. P21728. 0.036% of 360,000 active; in the data active = potentiation above about 30%; note: 0% is about no effect
DRD3 agonist = agonists of human D3 dopamine receptor; D3R DiscoveRx beta-arrestin cells, luminescence, 90 min; 0.58% of 410,000 active; AID 652048; P35462; max activation, %; in the data active = max activation above about 30%; note: 0% is about no effect
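Cells at 1500/well, incubated overnight, then treated with pinned compounds (dopamine as control) for 90 min at 37 degrees C. DiscoveRx reagent added for 30 - 60 minutes at room temperature; luminescence read.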
D1 ag = agonists of human D1 dopamine receptor | P21728 | HEK293 T-REx D1 cells, calcium flux, agonist mode | activation, % at 2 µM | 1% of 360,000 active | AID 504660; in the data active = activation above about 30%; note: 0% is about no effect
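Agonism was scored from calcium flux recorded over 180 s (1 read/s) after pintool compound addition, following a 10-cycle baseline. Cells were inducible force-coupled HEK293 TREx D1, plated overnight at 30 C and loaded with no-wash calcium dye.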
* hit, by the source's call; ? = inconclusive; nt = not tested or not shown; ! = not confirmed by another sample. An excerpt weighted towards active compounds, which were near 6% of everything screened.

SMILES	D1 antag	D3 antag	D1 potentiator	DRD3 agonist	D1 ag
O=C(c1ccc(-c2ccccc2)cc1)N1CCN(Cc2ccccn2)CC1	-31*	26	-2	-5	0
Cc1ccc(NC(=O)CSc2nc3ncccc3[nH]2)cc1F	-2	nt	-4	-22	6
CCOC(=O)C1=C(Cc2ccc(OC)cc2)C(=O)c2ccccc2C1=O	-9	-71*	-1	-35	27
Cc1cccc(C)c1NC(=O)CSc1nnc(-c2cnccn2)n1C	-51*	-2	-4	1	1
CCN(C[C@H]1N[C@@](C)(C(=O)OC)[C@H]2C(=O)N(C)C(=O)[C@@H]12)C(=O)Nc1ccccc1	nt	16	nt	30	nt
COCC(=O)N(C)C[C@@H]1Oc2ncc(Br)cc2C(=O)N([C@@H](C)CO)C[C@H]1C	nt	?	nt	-11	nt
OC(CN1CCN(c2ccccc2)CC1)c1c[nH]c2ccccc12 (stereo not given)	-1	-54*	-8	-8	5
CCOc1ccc(NS(=O)(=O)c2ccc(C(=O)N(C)Cc3cccc(OC)c3OC)cc2)cc1	-30	?	-2	-2	18
O=C(O)CCc1ccc(-c2cccs2)n1CC1CCCO1 (stereo not given)	0	9	11	-3	0
Clc1ccccc1C(c1ccccc1)(c1ccccc1)n1ccnc1	-34*	-28	5	0	6
CC1(C(=O)CSc2nc3ccccc3[nH]2)CCC(=O)O1 (stereo not given)	-16	-18	-6	4	0
CC(NC(=O)c1cccs1)c1nnc(SCc2ccc(Cl)cc2Cl)n1C (stereo not given)	13	4	1	-4	-1
CC(C)(C)n1nc2c(c1NC(=O)c1ccccc1)CS(=O)(=O)C2	-41*	-1	-15	3	0
CC1CCN(CCCCOc2ccccc2[N+](=O)[O-])CC1	-10	-83*	-14	-22	2
N=C1/C(=C\c2ccc(-c3ccc(C(=O)O)cc3)o2)C(=O)N=C2SC=C(c3ccccc3)N12	-16	-3	-5	-14	38*
COc1ccc(CNC(=O)C2CCN(S(=O)(=O)c3ccccc3)CC2)cc1	-2	0	-3	0	4
O=C(O)CC(c1cccc(C(F)(F)F)c1)N1CCS(=O)(=O)CC1 (stereo not given)	-35*	0	-4	2	-1
CCC1C/C(=C/c2ccco2)C(=O)/C(=C/c2ccco2)C1 (stereo not given)	10	nt	1	nt	37*
COC(=O)[C@]12CCCCC=C1N(CCC1=CCCCC1)C(=O)[C@H](CC(=O)NCCCCc1ccccc1)C2	nt	0	nt	-7	nt
Cc1ccc(-c2nn3c(C)nnc3c3ccccc23)cc1S(=O)(=O)NC(C)c1ccccc1 (stereo not given)	11	-54*	-2	-11	2
OCCN1CCN(CC(O)COCC2COc3ccccc3O2)CC1 (stereo not given)	9	-17	-4	2	-2
C=C[C@]1(C)C[C@@H](OC(=O)CO)[C@]2(C)[C@H](C)CC[C@]3(CCC(=O)[C@H]32)[C@@H](C)[C@@H]1O	nt	nt	nt	6	nt
COc1ccc(Cl)cc1N/C(N)=N/c1nc(C)cc(C)n1	-70*	-22	-6	15	12
Cc1ccc(NC(=O)Cn2c(O)c(N=NC(=O)c3cc([N+](=O)[O-])ccc3O)c3ccccc32)cc1	-40*	nt	-7	nt	-1
O=S(=O)(NC1CCCC1)c1cccc(-c2nnc(-c3ccccc3)o2)c1	-12	11	4	20	9
SMILES	D1 antag	D3 antag	D1 potentiator	DRD3 agonist	D1 ag
CCCN1C2CCCC1CC(NC(=O)c1cccc(Cl)c1)C2 (stereo not given)	-4	4	-6	-8	2
O=C1c2ccccc2NC(c2ccc(O)cc2)N1c1ccccc1 (stereo not given)	-75*	-4	2	-8	0
Cc1cccc(C(=O)NC(NCCc2ccccc2)C(Cl)(Cl)Cl)c1 (stereo not given)	-41*	11	-4	3	19
O=S(=O)(NCCN1CCCC1)c1cccc2cccnc12	-5	?	-1	-14	1
COc1ccccc1CNC(=O)c1ccc(CS(=O)(=O)c2ccccc2OC)o1	-89*	-24	-7	-3	3
CCOC(=O)c1c(-c2ccccc2)csc1NC(=O)/C(C#N)=C/c1ccc(O)c(OC)c1	-11	-9	4	3	89*
O=C(Nc1ccccn1)NC1CCS(=O)(=O)C1 (stereo not given)	-34*	-22	-3	1	1
CC(C)CCOc1ccccc1Cn1c(=O)sc2ccccc21	14	nt	-4	-5	35*
CNc1nc(-c2ccc(OC)cc2)c(-c2ccc(OC)cc2)s1	-14	-7	-8	49*	3
COc1ccccc1CNC(=O)CCCn1nc(C)n2ccnc2c1=O	16	-2	-9	-4	1
CCCOc1ccc(NC(=O)CC2C(=O)N(c3ccccc3)C(=O)N2CCC(C)C)cc1 (stereo not given)	-2	nt	0	1	1
COc1ccc(OCC(=O)Nc2ccc(NC(=O)c3ccco3)cc2)cc1	-2	22	-4	3	5
Cc1ccc(C)c(N2CCN(CCCNC(=O)Cn3c(=O)c4cccn4c4cccnc43)CC2)c1	10	-98*	-1	-22	4
COc1cc(NC(=O)c2ccccc2)c(OC)cc1Cl	3	7	-2	-8	-1
O=S1(=O)NC(C2CC2c2ccccc2)CCO1 (stereo not given)	-3	17	0	2	2
CCc1ccc(CN2CCC(Oc3cc(C(=O)NC4CC4)ccc3OC)CC2)cc1	nt	-16	nt	-3	nt
COc1cccc(NC(=O)C2CCN(Cc3cnn(-c4ccccc4)c3-n3cccc3)CC2)c1	9	-50*	0	-1	0
C/C=C/c1ccc(OCC(O)CNCCc2ccc(OC)cc2)c(OC)c1 (stereo not given)	10	-4	-6	-9	14
CCCCOc1ccc(S(=O)(=O)NC(=O)C2(C)CCN2C(=O)CCc2ccccc2)cc1 (stereo not given)	nt	-50*	nt	-3	nt
COc1ccc(CN2CCN(c3ccccn3)CC2)c(OC)c1C	-13	-56*!	-6	-11	5
Cc1nc2c(cnn2-c2ccccc2)c(=O)[nH]1	-38*	-13	-5	2	0
O=C(NN=C1CCCC1)C1COc2ccccc2O1 (stereo not given)	-1	-7	5	43*	2
